Results published in PubChem BioAssay (EPA / NIEHS).
Values joined by “and” are separate entries in the source; they are usually repeats but may differ in a detail not shown here. Equal entries are not always repeated. More than one record can exist for a structure, and the calls need not agree. Active and inactive are the calls of the source. The calls were made as follows: active = hit-call score of the fitted dose curve at least 0.9, where 1 is the maximum; inactive = score below 0.9.

Assays:
Conditions in all cases: mRNA level, 48 h; actives raise or lower the signal
[1] = read-out: growth arrest and DNA damage 45 (GADD45A), GADD45A (gene 1647); assay: LTEA_HepaRG_GADD45A: Life Technologies and Expression Analysis (LTEA) Assay for growth arrest and DNA damage 45 (GADD45A) using HepaRG (AID 2283458)
Procedure, shortened: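 Differentiated HepaRG cells exposed 48 h in serum-free induction medium to 8 concentrations, top 100 uM in half-log steps, 0.5% DMSO. GADD45A mRNA quantified by qRT-PCR, normalized to ACTB, GAPDH and POLR2A; bidirectional fit versus DMSO.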

[2] = read-out: Forkhead box O3 (FOXO3), FOXO3 (gene 2309); assay: LTEA_HepaRG_FOXO3: Life Technologies and Expression Analysis (LTEA) Assay for Forkhead box O3 (FOXO3) using HepaRG (AID 2283459)
Procedure, shortened: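 Differentiated human HepaRG cells, 48 h post-plating, exposed in duplicate for 48 h in serum-free induction medium; 8-point half-log series from 100 uM in 0.5% DMSO. FOXO3 mRNA by TaqMan qRT-PCR, normalized to ACTB/GAPDH/POLR2A; bidirectional fit versus DMSO.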

[3] = read-out: ABC Transporter (ABCB1), ABCB1 (gene 5243); assay: LTEA_HepaRG_ABCB1: Life Technologies and Expression Analysis (LTEA) Assay for ABC Transporter (ABCB1) using HepaRG (AID 2283460)
Procedure, shortened: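 HepaRG cells exposed in duplicate for 48 h in serum-free induction medium to eight half-log concentrations up to 100 uM in 0.5% DMSO. ABCB1 mRNA quantified by qRT-PCR, normalised to ACTB, GAPDH and POLR2A; fitted bidirectionally versus DMSO.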

[4] = read-out: growth arrest and DNA damage 45 (GADD45B), GADD45B (gene 4616); assay: LTEA_HepaRG_GADD45B: Life Technologies and Expression Analysis (LTEA) Assay for growth arrest and DNA damage 45 (GADD45B) using HepaRG (AID 2283461)
Procedure, shortened: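 Transcript level quantified by Fluidigm TaqMan qRT-PCR with three housekeeping genes for normalization, analyzed for up- or down-regulation against 0.5% DMSO. HepaRG cultures dosed 48 h at eight half-log concentrations up to 100 uM, duplicates.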

[5] = read-out: ABC Transporter (ABCC3), ABCC3 (gene 8714); assay: LTEA_HepaRG_ABCC3: Life Technologies and Expression Analysis (LTEA) Assay for ABC Transporter (ABCC3) using HepaRG (AID 2283462)
Procedure, shortened: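 Transcript level by TaqMan qRT-PCR, normalised to three housekeeping genes, fitted in both directions relative to vehicle. Chemicals tested in duplicate at eight half-log concentrations up to 100 uM for 48 h on HepaRG cells (0.5% DMSO).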

[6] = read-out: ABC Transporter (ABCB11), ABCB11 (gene 8647); assay: LTEA_HepaRG_ABCB11: Life Technologies and Expression Analysis (LTEA) Assay for ABC Transporter (ABCB11) using HepaRG (AID 2283463)
Procedure, shortened: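 Differentiated human HepaRG cells in serum-free induction medium, dosed in duplicate for 48 h. Eight-point half-log series from 100 uM in 0.5% DMSO; ABCB11 mRNA by qRT-PCR, normalized to ACTB, GAPDH, POLR2A, fitted bidirectionally versus DMSO.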

[7] = read-out: ABC Transporter (ABCC2), ABCC2 (gene 1244); assay: LTEA_HepaRG_ABCC2: Life Technologies and Expression Analysis (LTEA) Assay for ABC Transporter (ABCC2) using HepaRG (AID 2283464)
Procedure, shortened: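 Endpoint is ABCC2 transcript level from qRT-PCR, normalized to three housekeeping genes and fitted bidirectionally relative to DMSO. Human HepaRG cells received test chemical for 48 h at up to 100 uM (8 points, half-log steps, 0.5% DMSO), duplicate wells.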

[8] = read-out: Broad substrate specificity ATP-binding cassette transporter ABCG2 (Homo sapiens) (UniProt Q9UNQ0); assay: LTEA_HepaRG_ABCG2: Life Technologies and Expression Analysis (LTEA) Assay for ABC Transporter (ABCG2) using HepaRG (AID 2283465)
Procedure, shortened: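 Differentiated HepaRG cells were exposed for 48 h in serum-free induction medium to 8 half-log concentrations, top 100 uM, in 0.5% DMSO. ABCG2 mRNA was measured by qRT-PCR, normalized to ACTB, GAPDH and POLR2A, with bidirectional fitting versus DMSO.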

[9] = read-out: ATP-citrate lyase (ACLY), ACLY (gene 47); assay: LTEA_HepaRG_ACLY: Life Technologies and Expression Analysis (LTEA) Assay for ATP-citrate lyase (ACLY) using HepaRG (AID 2283466)
Procedure, shortened: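 Differentiated HepaRG cells exposed 48 h in serum-free induction medium to eight half-log concentrations up to 100 uM in 0.5% DMSO, duplicates. Transcript measured by Fluidigm TaqMan qRT-PCR, normalized to ACTB, GAPDH, POLR2A; bidirectional fit versus DMSO.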

[10] = read-out: Peroxisomal acyl-coenzyme A oxidase 1 (ACOX1) gene, ACOX1 (gene 51); assay: LTEA_HepaRG_ACOX1: Life Technologies and Expression Analysis (LTEA) Assay for Peroxisomal acyl-coenzyme A oxidase 1 (ACOX1) gene using HepaRG (AID 2283467)
Procedure, shortened: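 HepaRG cells, plated 48 h then switched to serum-free induction medium, were exposed in duplicate for 48 h to 8-point half-log concentrations up to 100 uM in 0.5% DMSO. ACOX1 mRNA was measured by qRT-PCR, normalized to ACTB/GAPDH/POLR2A, and fitted bidirectionally versus DMSO.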

Broad substrate specificity ATP-binding cassette transporter ABCG2 (Homo sapiens), sequence (Q9UNQ0 whole entry, looked up): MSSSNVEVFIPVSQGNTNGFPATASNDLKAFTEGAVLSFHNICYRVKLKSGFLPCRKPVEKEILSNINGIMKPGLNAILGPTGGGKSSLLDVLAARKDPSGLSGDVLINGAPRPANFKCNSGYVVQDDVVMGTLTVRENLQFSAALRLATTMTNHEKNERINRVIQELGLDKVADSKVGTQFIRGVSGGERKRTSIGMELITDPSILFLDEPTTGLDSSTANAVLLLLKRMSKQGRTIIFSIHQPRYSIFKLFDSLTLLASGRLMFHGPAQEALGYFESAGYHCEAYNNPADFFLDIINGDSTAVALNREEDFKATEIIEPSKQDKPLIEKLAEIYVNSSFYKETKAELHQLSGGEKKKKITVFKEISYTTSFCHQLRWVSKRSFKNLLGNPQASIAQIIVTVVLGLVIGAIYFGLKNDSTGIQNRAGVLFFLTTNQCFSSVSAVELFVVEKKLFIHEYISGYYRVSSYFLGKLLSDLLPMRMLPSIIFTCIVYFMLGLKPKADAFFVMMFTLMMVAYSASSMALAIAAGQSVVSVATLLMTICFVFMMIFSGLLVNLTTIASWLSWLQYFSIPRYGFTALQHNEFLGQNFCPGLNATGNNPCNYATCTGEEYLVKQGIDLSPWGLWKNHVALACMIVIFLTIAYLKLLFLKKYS

Compound	AC50 [1]	outcome [2]	AC50 [3]	outcome [4]	AC50 [5]	AC50 [6]	AC50 [7]	outcome [8]	outcome [9]	AC50 [10]	outcome [1]	outcome [3]	outcome [5]	outcome [6]	outcome [7]	outcome [10]	AC50 [2]	AC50 [4]	AC50 [8]	AC50 [9]
C[C@]12CC[C@@H]3c4ccc(O)cc4C[C@@H](CCCCCCCCCS(=O)CCCC(F)(F)C(F)(F)F)[C@H]3[C@@H]1CC[C@@H]2O (some centres undefined)	0.105 µM (active)	inactive	27.8 µM (active)	inactive	30.9 µM (active)	10.5 µM (active)	22.4 µM (active)	inactive	inactive	21.1 µM (active)	–	–	–	–	–	–	–	–	–	–
CC(C)(c1ccc(O)cc1)c1ccc(O)cc1	–	inactive	50 µM (active)	inactive	–	–	–	inactive	inactive	0.199 µM (active)	inactive	inactive	inactive	inactive	inactive	inactive	–	–	–	–
O=C(O)c1ccccc1	–	inactive	–	inactive	–	–	–	inactive	inactive	–	inactive	inactive	inactive	inactive	inactive	inactive	–	–	–	–
CN(C)C(=O)Nc1ccc(Cl)c(Cl)c1	–	–	–	–	–	50 µM (active)	–	–	inactive	–	inactive	inactive	inactive	–	inactive	inactive	22.2 µM (active)	66.5 µM (active)	36.4 µM (active)	–
CCCCOC(=O)C(C)Oc1ccc(Oc2ccc(C(F)(F)F)cn2)cc1 (centres undefined)	–	inactive	–	inactive	–	–	–	inactive	inactive	–	inactive	inactive	inactive	inactive	inactive	inactive	–	–	–	–
CC(=O)[C@H]1CC[C@H]2[C@@H]3CCC4=CC(=O)CC[C@]4(C)[C@H]3CC[C@]12C	47.8 µM (active)	inactive	79.3 µM (active)	–	28.2 µM (active)	58.5 µM (active)	78.9 µM (active)	–	–	75.8 µM (active)	–	–	–	–	–	–	–	30 µM (active)	12.5 µM (active)	83.2 µM (active)
CC(=O)S[C@@H]1CC2=CC(=O)CC[C@]2(C)[C@H]2CC[C@@]3(C)[C@@H](CC[C@@]34CCC(=O)O4)[C@H]12	–	inactive	–	inactive	–	67 µM (active)	–	inactive	inactive	50 µM (active)	inactive	inactive	inactive	–	inactive	–	–	–	–	–
COCCO	–	inactive	–	inactive	–	–	–	inactive	inactive	–	inactive	inactive	inactive	inactive	inactive	inactive	–	–	–	–
CCCN(CCC)C(=O)SCC	–	inactive	–	inactive	–	–	–	inactive	inactive	–	inactive	inactive	inactive	inactive	inactive	inactive	–	–	–	–
CCNc1nc(N)nc(Cl)n1	–	inactive	–	inactive	–	–	–	inactive	inactive	–	inactive	inactive	inactive	inactive	inactive	inactive	–	–	–	–
O=C(Nc1ccc([N+](=O)[O-])cc1Cl)c1cc(Cl)ccc1O	4.29 µM (active)	inactive	2.25 µM (active)	–	3.52 µM (active)	3.37 µM (active)	3.13 µM (active)	–	–	3.17 µM (active)	–	–	–	–	–	–	–	3.32 µM (active)	17 µM (active)	3.76 µM (active)
COC(=O)c1ccccc1C(=O)O	–	inactive	–	inactive	–	–	–	inactive	inactive	–	inactive	inactive	inactive	inactive	inactive	inactive	–	–	–	–
CCC(C)OC(=O)N1CCCCC1CCO (centres undefined)	–	inactive	–	inactive	–	–	–	inactive	inactive	–	inactive	inactive	inactive	inactive	inactive	inactive	–	–	–	–
S=C([S-])NCCNC(=S)[S-].[Mn+2]	5.52 µM (active)	–	3.47 µM (active)	–	2.06 µM (active)	1.85 µM (active)	2.87 µM (active)	inactive	–	2.64 µM (active)	–	–	–	–	–	–	3.51 µM (active)	5.56 µM (active)	–	0.871 µM (active)
OB(O)O	–	inactive	–	inactive	–	–	–	inactive	inactive	–	inactive	inactive	inactive	inactive	inactive	inactive	–	–	–	–
O=C(c1ccccc1)C1CCCCC1	–	inactive	–	inactive	–	–	–	inactive	inactive	–	inactive	inactive	inactive	inactive	inactive	inactive	–	–	–	–
CCOC(=O)C(C)Oc1ccc(Oc2cnc3cc(Cl)ccc3n2)cc1 (centres undefined)	–	inactive	–	inactive	–	1.93 µM (active)	–	inactive	inactive	–	inactive	inactive	inactive	–	inactive	inactive	–	–	–	–
COC(=O)c1ccc(I)cc1S(=O)(=O)NC(=O)Nc1nc(C)nc(OC)n1	–	inactive	–	inactive	–	–	–	inactive	inactive	–	inactive	inactive	inactive	inactive	inactive	inactive	–	–	–	–
CCCN(CCC)c1c([N+](=O)[O-])cc(C(F)(F)F)c(N)c1[N+](=O)[O-]	–	–	18 µM (active)	inactive	–	22 µM (active)	25.4 µM (active)	inactive	inactive	–	inactive	–	inactive	–	–	inactive	50 µM (active)	–	–	–
CCCCCOC(=O)COc1cc(N2C(=O)C3=C(CCCC3)C2=O)c(F)cc1Cl	–	inactive	–	inactive	–	–	–	inactive	inactive	–	inactive	inactive	inactive	inactive	inactive	inactive	–	–	–	–
c1ccc2[nH]c(-c3cscn3)nc2c1	–	inactive	–	inactive	–	–	–	–	inactive	–	inactive	inactive	inactive	inactive	inactive	inactive	–	–	9.92 µM (active)	–
S=C(S)NCCNC(=S)S.[Mn+2].[S-]C([S-])=NCCN=C([S-])[S-].[Zn+2]	3.61 µM (active) and 2.03 µM (active)	inactive	881 nM (active) and 993 nM (active) and 732 nM (active)	–	717 nM (active) and 898 nM (active) and 1.03 µM (active)	695 nM (active) and 718 nM (active) and 693 nM (active)	1.09 µM (active) and 988 nM (active) and 1.44 µM (active)	–	–	799 nM (active) and 1.07 µM (active) and 953 nM (active)	inactive	–	–	–	–	–	1.62 µM (active) and 1.21 µM (active)	3.12 µM (active) and 2.14 µM (active) and 4.41 µM (active)	200 nM (active) and 267 nM (active) and 401 nM (active)	200 nM (active) and 397 nM (active) and 391 nM (active)
COC(=O)CSc1cc(N=c2sc(=O)n3n2CCCC3)c(F)cc1Cl	–	inactive	25.6 µM (active)	inactive	–	–	50 µM (active)	inactive	inactive	–	inactive	–	inactive	inactive	–	inactive	–	–	–	–
C[C@]12C[C@H](O)[C@H]3[C@@H](CCC4=CC(=O)CC[C@@]43C)[C@@H]1CC[C@@H]2C(=O)CO	–	inactive	70 µM (active)	inactive	–	–	67.9 µM (active)	–	inactive	–	inactive	–	inactive	inactive	–	inactive	–	–	50 µM (active)	–
CCCCC(CC)CN1C(=O)C2C3C=CC(C3)C2C1=O (centres undefined)	–	inactive	12.5 µM (active)	inactive	50 µM (active)	89 µM (active)	–	–	–	–	inactive	–	–	–	inactive	inactive	–	–	13.2 µM (active)	73 µM (active)
CCCCOCCOCCOCc1cc2c(cc1CCC)OCO2	–	inactive	4.01 µM (active)	inactive	–	–	7.48 µM (active)	–	inactive	–	inactive	–	inactive	inactive	–	inactive	–	–	8.84 µM (active)	–
